Screening data from PubChem BioAssay.
The full list was thinned out, with hits kept by preference.
Cycloheximide cs = affects cycloheximide protein synthesis inhibition readout, counter-screen. cell reporter, cycloheximide protein synthesis inhibition counterscreen. max response, %. 300,000 compounds, 12% hits; in the data active means max response mostly above about 13%, no sharp cut-off; inactive means mostly below about 14%; further: read at 38.3 µM for the half of the compounds with a filed dose; 0% is about no effect
LASV entry inh = Lassa virus entry inhibition | Potency, µM (series often up to 37.9 µM), inactives show at the top dose activity change, negative = inhibition, actives largely listed as inhibitors | 300,000 compounds, 1.2% hits | Lassa virus pseudotype entry inhibition, cell reporter | AID 540256; calls by dose curve; tested in HEK293 cells; further: potency means the concentration at half of the fitted maximal effect; on the % scale 0 is the no-effect control and ±100 the full control effect; nearly all actives have a fitted effect of over 50% in size
Marburg entry inh = inhibitors of Marburg virus binding or cell entry. Marburg virus pseudotyped entry inhibition, cell reporter. 300,000 compounds, 1.8% hits. Potency, µM (series often up to 37.8 µM), for the others: top-dose activity change, negative = inhibition, most hits filed as inhibitors. AID 540276; calls by dose curve; tested in HEK293 cells; further: potency means the concentration at half of the fitted maximal effect; on the % scale 0 is the no-effect control and ±100 the full control effect
Vaccinia mCherry = vaccinia inhibition (mCherry reporter) | Vaccinia virus mCherry reporter infection, fluorescence | Potency, µM (titrated, usually from 36.5 µM), for the others: at the highest dose activity change, negative = inhibition, hits mostly inhibitors | 310,000 compounds, 0.63% hits; calls by dose curve; tested in A549 cells; further: potency means the concentration at half of the fitted maximal effect; on the % scale 0 is the no-effect control and ±100 the full control effect; nearly all actives have a fitted effect of over 35% in size
Vaccinia Venus = inhibitors of vaccinia virus (Venus reporter). Vaccinia virus Venus reporter expression, fluorescence. Potency, µM (doses to about 36.5 µM), for the others: at the top dose activity change, negative = inhibition, hits mostly inhibitors. 330,000 compounds, 0.46% hits. AID 720580; calls by dose curve; tested in A549 cells; further: potency means the concentration at half of the fitted maximal effect; on the % scale 0 is the no-effect control and ±100 the full control effect; nearly all actives have a fitted effect of over 30% in size
Shiga toxin inh = Shiga toxin inhibition; Vero cells, Shiga toxin protein synthesis inhibition reporter; inhibition, % at 38.7 µM; 290,000 compounds, 9.2% hits; in the data active means inhibition mostly above about 28%, no sharp cut-off; inactive means mostly below about 43%; further: 0% is about no effect
Starred values were filed as active, the others as inactive; i = inactive; u = inconclusive; x = no result given; [ ] = dose if it differs, or a comment.

SMILES	Cycloheximide cs	LASV entry inh	Marburg entry inh	Vaccinia mCherry	Vaccinia Venus	Shiga toxin inh
CCN(CC)CCCNC(=O)c1ccc(Cn2c(SCc3ccccc3)nc3cccnc32)cc1	x	19%[46.1 µM]	x	-4%	0%	x
COc1cccc(C(=O)c2c[nH]c(C(=O)NCc3ccco3)c2)c1	23*	u	-2%[46.1 µM]	x	-18%	18
COc1ccc(/C=C/C(=O)c2ccccn2)cc1	24*	-5%[46.1 µM]	-8%[46.1 µM]	i	21%	43
COC(=O)c1ccc(CNC(=O)c2nc(Cn3nc(C)c(Br)c3C)no2)cc1	x	-2%[46.1 µM]	u	-6%	12%	x
O=S(=O)(c1ccc(F)c(F)c1)N1CCCc2ccccc21	37*	x	x	x	x	64*
CCN1CCSc2ccc(C(=O)NCc3ccccc3F)cc21	7	x	x	-19%	u	31
CCOC(=O)N1CCN(C(=O)c2cc3ccc(OC)cc3[nH]2)CC1	16	-2%[46.1 µM]	12%[46.1 µM]	i	-7%	4
COC(=O)c1nnn(-c2cccc(C)c2)c1N	x	4%[46.1 µM]	-15%[46.1 µM]	4%	6%	x
C#CCSC1=C(C#N)[C@@H](c2cccs2)C(C(=O)OCC)=C(C)N1	x	x	0%	x	x	x
CN(C)c1ccc(C(CNS(=O)(=O)c2ccc3ccccc3c2)c2c[nH]c3ccccc23)cc1 (stereo not drawn)	23*	1%	6%	i	1%	27
O=C(Nc1ccc2c(c1)OCCO2)c1cc(F)c(F)cc1Cl	37*	x	x	x	x	72*
CC(C)(C)C1CCc2onc(C(=O)NCc3ccc(F)cc3)c2C1 (stereo not drawn)	-3	-29%	-30%	-22%	-13%	4
COc1ccc(C(=O)C2CCCN(Cc3ccon3)C2)cc1OC (stereo not drawn)	57*	u	2%[46.1 µM]	-1%	-20%	47
CCOc1ccc(C(=O)CCCC(=O)c2ccc(OCC)cc2)cc1	47*	x	x	x	x	x
CCNC(=O)CSc1nc(-c2ccc(F)cc2)cs1	32*	14%	6%	x	x	101*
O=C(O)C[C@H](NC(=O)COc1ccc(Cl)cc1Cl)C(=O)O	x	x	1%	x	x	x
O=C1CCC(OCc2ccccc2)CCN1CC[C@@H](Sc1ccccc1)c1ccccc1 (stereo partly drawn)	x	x	x	-5%	-6%	x
CCOc1ccc2ncc3c(-c4ccccc4)nn(CC(=O)Nc4cccc(F)c4)c3c2c1	x	30%[46.1 µM]	x	-1%	5%	x
O=C1CCSC2(C(=O)N(Cc3ccccc3)c3ccccc32)N1c1ccccc1 (stereo not drawn)	x	-17%[46.1 µM]	x	-22%	-16%	x
Cc1ccc(NC(=O)CCCn2c(=O)c3cccn3c3cccnc32)c(Cl)c1	x	u	x	-18%	-10%	x
Cn1c(SCc2ccccc2)nnc1-c1c[nH]c2ccccc12	21*	x	x	-10%	-7%	48*
O=C(Nc1ccc2c(c1)OCCO2)c1ccc(Br)cc1	33*	u	4µM*	i	-15%	48
COc1ccccc1N1C(=O)c2ccccc2NC1c1ccncc1 (stereo not drawn)	-3	-5%	-2%[46.1 µM]	x	-10%	-4
COC(=O)c1ccccc1NC(=O)NCCc1ccccc1OC	28*	0%[46.1 µM]	u	-14%	-2%	83*
COc1ccc(OC)c(NC(=O)c2cc(=O)c3c(C)cc(C)cc3o2)c1	x	8%[46.1 µM]	u	-18%	-2%	x
SMILES	Cycloheximide cs	LASV entry inh	Marburg entry inh	Vaccinia mCherry	Vaccinia Venus	Shiga toxin inh
CCOC(=O)c1ccc(NC(=O)COCc2cc(-c3ccc4c(c3)OCO4)on2)cc1	x	u	x	-12%	-8%	x
Cc1cccc(-n2nnc(C(=O)Nc3ccc(F)cc3)c2N)c1	51*	u	-19%[46.1 µM]	i	-17%	79*
COc1ccc(-c2cc(C(=O)N3CCCCC3C)no2)cc1OC (stereo not drawn)	x	5%[46.1 µM]	u	-6%	0%	x
CC(C)c1ccc(NC(=O)c2cc3c(s2)-c2ccccc2SC3)cc1	x	-9%[46.1 µM]	-10%[46.1 µM]	-6%	-13%	x
CCCCCn1c(NCc2ccc(OC)cc2)nc2ccccc21	x	u	u	-26%	u	x
Nc1ccc(Oc2ccccc2-c2ccccc2)cc1	x	5.6µM*	5.6µM*	-23%	-19%	x
COc1ccc(-n2c(C)cc(C(=O)NC3CCCCC3)c2C)cc1	58*	16%	-2%	-22%	u	94*
CC(C)c1nc(C(=O)N2CCc3c([nH]c4ccccc34)C2c2ccccn2)cs1 (stereo not drawn)	9	u	u	-4%	-4%	-1
Cc1ccnc(NC(=O)CCCOc2cc(=O)n(C)c3ccccc23)c1	16*	-39%	u	u	u	63
O=C(CCC1COc2ccccc2O1)NC1CCCCC1 (stereo not drawn)	36*	1%	u	x	x	27
CC1CCN(C(=O)Nc2ccc3nsnc3c2)CC1	20*	2%	3%	-3%	-20%	107*
CCOC(=O)c1cnn2c(C)cc(-c3ccccc3)nc12	36*	7%	9%	x	x	68*
CC(=O)Nc1nc(-c2ccc3c(c2)OCO3)cs1	53*	x	x	u	-26%	61*
CNC(=O)[C@@]1(Cc2ccccc2)C=C[C@@H](C)N1C(C)=O	x	x	x	-11%	-2%	x
CC1CC(C)CN(C(=O)Nc2ccc(Br)cc2)C1 (stereo not drawn)	15	-11%	7%	x	x	28
CCS(=O)(=O)NCc1c(C)ncc2c1CCN(C(=O)c1csc(-c3cccs3)n1)C2	x	x	x	-5%	0%	x
CCOC(=O)CNC(=O)CSc1ccc(-c2nc3ccccc3[nH]2)cn1	3	6%[46.1 µM]	15%[46.1 µM]	i	-10%	5
CC(=O)OC1C(O)C(C)OC(OC2C(OC(=O)C3CCC4C(C3)OC3(CC(OC(=O)/C=C/c5ccccc5)C(C)CO3)C43CO3)OC(C)C(O)C2OC(C)=O)C1O (stereo not drawn)	x	u	u	u	0.32µM*	x
Clc1ccc(/C=C/c2ccnc3ccccc23)c(Cl)c1	x	x	x	-14%	u	x
FC(F)(F)c1cnc(N2CCN(C(=S)NCc3ccccc3)CC2)c(Cl)c1	0	u	13µM*	-12%	-1%	-7
COc1cc(/C=N/N=C(\N)c2nonc2N)cc(OC)c1O	47*	1%	17%[46.1 µM]	-19%	-3%	79*
CSc1ccc(S(=O)(=O)N2c3ccccc3CC2C)cc1 (stereo not drawn)	-4	x	x	x	x	x
O=C(Nc1ccc(CN2CCOCC2)cc1)c1ccccc1F	42*	-2%	-16%	x	x	92*
Cc1ccc(-c2cc(C(=O)Oc3ccc(C#N)cc3)no2)cc1	x	0%[46.1 µM]	u	-16%	-1%	x
COc1ccc(-n2c(C)c(C)c3c(NCCCO)ncnc32)cc1	43*	u	u	i	-23%	71*
CCOC(=O)N1c2ccccc2Sc2ccccc21	-3	x	x	i	-26%	9
Cc1noc(C)c1C1(O)CCCCCCCCCCC1	-1	-28%	u	-18%	-9%	-5
